VP16 counter = VP16 counterscreen qHTS for inhibitors of ROR gamma transcriptional activity | Drosophila S2 Gal4-VP16 UAS-luciferase, luminescence, 20 h | Potency, µM (highest dose often 53.6 µM), for inactives: top-dose activity, negative = inhibition, actives largely listed as inhibitors | 310,000 compounds, 3.5% hits | AID 2546, 2010;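 note: Gal4-VP16 expression switched on by copper sulfate through the metallothionein promoter; nearly all actives have a fitted effect of over 50% in size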
TDP1 cell noCPT = qHTS for Inhibitors of human tyrosyl-DNA phosphodiesterase 1 (TDP1): qHTS in cells in absence of CPT; DT40 Tdp1-/- hTDP1 cells, no CPT, ATP luminescence, 48 h; Potency, µM (series often up to 46.2 µM), for the others: at the top dose activity change, negative = growth inhibition, actives largely listed as inhibitors; 420,000 compounds, 15% hits; AID 686978, 2013; note: nearly all actives have a fitted effect of over 55% in size
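Stably hTDP1-transfected Tdp1-null chicken DT40 cells were treated with library compounds minus camptothecin and grown for at least 48 hr at 37 °C, after which cellular ATP was quantified by luminescence.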
TDP1 cell CPT = qHTS for Inhibitors of human tyrosyl-DNA phosphodiesterase 1 (TDP1): qHTS in cells in presence of CPT. chicken DT40 Tdp1-/-;hTDP1 cells + 20 nM CPT, ATP luminescence, 48 h. Potency, µM (highest dose often 46.2 µM), for the others: at the highest dose activity change, negative = growth inhibition, most hits filed as inhibitors. 420,000 compounds, 12% hits; note: nearly all actives have a fitted effect of over 55% in size
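Chicken DT40 Tdp1-/- cells complemented with human TDP1, 400 cells/well, exposed to compounds plus 20 nM camptothecin for at least 48 h at 37 C; viability read as ATP content by CellTiter-Glo luminescence.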
TDP1 inh = qHTS Assay for Inhibitors of Tyrosyl-DNA Phosphodiesterase (TDP1); Potency, µM (top dose mostly 130 µM), inactives show at the highest dose activity change, negative = inhibition, actives largely listed as inhibitors; recombinant TDP1, AlphaScreen DNA substrate cleavage; Tyrosyl-DNA phosphodiesterase 1 (Homo sapiens), Q9NUW8; AID 485290, 2010; 350,000 compounds, 0.28% hits; note: nearly all actives have a fitted effect of over 40% in size
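Recombinant E. coli-expressed Tdp1 (1 nM) preincubated with compound 15 min at RT, then 5'-biotin/3'-phosphotyrosine-FITC DNA substrate (15 nM) added for 5 min. AlphaScreen beads (10 ug/ml) added, 10 min RT; tyrosine-FITC cleavage read as signal loss.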
RORgamma inh = qHTS for inhibitors of ROR gamma transcriptional activity; AID 2551, 2010; Potency, µM (titrated, usually from 53.6 µM), for inactives: top-dose activity change, negative = inhibition, hits mostly inhibitors; Nuclear receptor ROR-gamma (Mus musculus), P51450; Drosophila S2 Gal4-RORgamma UAS-luciferase reporter, 20 h; 310,000 compounds, 5.4% hits; note: nearly all actives have a fitted effect of over 60% in size
Target sequence (P51450 whole entry, looked up, the tested form may be a part): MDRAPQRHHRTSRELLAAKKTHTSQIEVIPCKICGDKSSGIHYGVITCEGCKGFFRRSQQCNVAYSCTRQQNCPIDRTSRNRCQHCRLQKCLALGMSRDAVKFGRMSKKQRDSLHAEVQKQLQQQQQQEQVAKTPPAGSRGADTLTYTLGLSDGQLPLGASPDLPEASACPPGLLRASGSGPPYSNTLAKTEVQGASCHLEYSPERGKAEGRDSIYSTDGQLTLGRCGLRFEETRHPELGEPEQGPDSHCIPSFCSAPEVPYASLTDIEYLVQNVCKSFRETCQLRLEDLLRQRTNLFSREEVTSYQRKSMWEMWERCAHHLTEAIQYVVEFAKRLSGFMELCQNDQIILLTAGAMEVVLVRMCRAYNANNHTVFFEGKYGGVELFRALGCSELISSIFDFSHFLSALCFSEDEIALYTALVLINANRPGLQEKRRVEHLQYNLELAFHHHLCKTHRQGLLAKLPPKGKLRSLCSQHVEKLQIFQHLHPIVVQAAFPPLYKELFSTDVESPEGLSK
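Schneider cells (Drosophila), stable Gal4 DBD–ROR gamma + UAS-luc; 1 hr cmpd preincubation; Cu2+ induction 700 uM final; 20 hr ambient; luminescence.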
* = called active by the depositor; ? = inconclusive; · = not tested or not shown; [ ] = remark or other dose. Most compounds without a hit are left out; they make up all but 19% or so of the library. Calls come from the whole dose curve; as a rule, active = well fitted curve in the direction sought with a large enough effect; inconclusive = small, poorly fitted or top-dose-only effect, or another doubt; inactive = no such curve, though single readings can be large; an effect the other way counts as inactive or inconclusive. % is set by controls: 0 for no effect and ±100 for the full control effect; potency is the fitted concentration of half-maximal effect.

SMILES	VP16 counter	TDP1 cell noCPT	TDP1 cell CPT	TDP1 inh	RORgamma inh
CCCc1nc2c(nnn2Cc2ccccc2F)c(=O)[nH]1	-3%	-6%	-6%	0%	0%
CN1C(=O)C(Cc2c[nH]c3ccccc23)NC1=S (stereo not given)	?	·	·	12%	?
O=C(CSc1nc2ccccc2nc1Cc1ccccc1)N1CCN(c2ccccc2)CC1	·	-6%	-3%	0%	·
O=C(O)CSc1nnc(CNc2ccc(F)cc2)n1-c1ccccc1	-3%	-15%	0%	·	1%
c1cnc(N2CCN(c3nc4ccccc4n4cnnc34)CC2)nc1	-15%	-22%	-12%	3%	20%
COc1ccccc1C(C)NC(=O)c1ccc(C)o1 (stereo not given)	-4%	?	?	0%	3%
CCCCc1[nH]nc2c1C1(C(=O)N(CC)c3ccccc31)C(C#N)=C(N)O2 (stereo not given)	-9%	-7%	2%	-6%	22%
CCOC(=O)C1(Cc2cccc(OC)c2)CCN(Cc2cccc(OC)c2O)CC1	-9%	21µM*	23µM*	7%	?
CCc1ccc(C2C3=C(CC(C)(C)CC3=O)Nc3c2c(=O)[nH]c2nc(C)nn32)cc1 (stereo not given)	6%	-7%	-20%	1%	-1%
O=C1CCN(Cc2ccccc2)C=C1c1ccc(Cl)cc1	·	?	23µM*	5%	·
O=C(NCc1ccco1)c1ccccc1NS(=O)(=O)c1ccc(Cl)s1	3%	?	?	5%	37%
CCOc1ccccc1NC(=O)C(NS(=O)(=O)c1cccc2nsnc12)c1ccccc1 (stereo not given)	·	?	-3%	6%	·
C#CCN1C(=O)S/C(=C\c2ccc(-c3ccc(Cl)c(C(=O)O)c3)o2)C1=O	1.3µM*	-29%	-29%	·	-10%[1.91 µM]
COc1cccc(/C=N/NC(=O)C(=O)N2CCCC2)c1O	?	16µM*	?	-8%	?
S=C(NCc1ccccn1)Nc1ccccc1	?	5%	17%	4%	14µM*
CCN(CC)c1ccc(/C=N/Nc2cccc(C)c2)c(O)c1	0%	?	?	8%	-11%
O=C1CCCc2nc(N3CCN(C(c4ccccc4)c4ccccc4)CC3)ncc21	-1%	21µM*	16µM*	4%	28%
COc1cc2c(cc1OC)C(c1ccc(-c3cc(Cl)ccc3Cl)o1)=NCC2	-1%	1.6µM*	2.6µM*	-9%	0%
COc1ccc(CC(=O)Nc2cccc(/C(C)=N/NC(=O)C3(C)CC3(Br)Br)c2)cc1 (stereo not given)	-13%	?	16µM*	5%	?
Cc1cc(Nc2ccccc2C)nc(-n2nc(C)cc2C)n1	·	5.2µM*	4.6µM*	8%	·
CCCCCCCCN1C(=O)[C@H](CC(=O)N2CCOCC2)C[C@@]2(C(=O)OC)CCCCC=C12	·	15µM*	18µM*	·	·
COc1ccc(-c2cn3c(n2)sc2cc(C(=O)Nc4ccc(C)c(Cl)c4)ccc23)cc1	·	5%	-2%	-1%	·
CCOC(=O)C1=C(N)Oc2cc(O)ccc2C1c1cccnc1 (stereo not given)	-2%	?	23µM*	8%	14%
COc1cc(CCCN2C(=S)NC[C@@H]2Cc2ccccc2)cc(OC)c1OC	?	16µM*	26µM*	3%	10µM*
CCN(CC)c1ccc(C(=O)OCC(=O)NC(C)(C)C)cc1	6%	?	?	1%	-21%
SMILES	VP16 counter	TDP1 cell noCPT	TDP1 cell CPT	TDP1 inh	RORgamma inh
COCCCNC(=S)NNC(=O)Cn1nc(C)c(Br)c1C	11µM*	-4%	2%	2%	3.2µM*
COc1ccc(CCNC(=O)C2CCN(Cc3nc(-c4ccccc4C)oc3C)CC2)cc1OC	?	16µM*	23µM*	5%	4%
O=S(=O)(Nc1cccc(-c2cn3ccsc3n2)c1)c1ccc(F)cc1	5%	?	?	7%	?
Cc1ccc(-n2nc(C)c3c(C)cc(=O)n(CC(=O)Nc4cccc(C)c4C)c32)cc1	·	1.2µM*	-8%	8%	·
Cc1cc(C)n2nc(C(=O)N/N=C/c3ccccc3Cl)nc2n1	7%	-27%	19%	-1%	16%
COc1ccccc1N1CCN(/N=C/c2ccc(O)c(O)c2)CC1	-9%	9.2µM*	18µM*	0%	-30%
N/C(=N\OC(=O)c1ccc2ccccc2c1)c1ccncc1	-21%	10%	6%	-2%	-30%
Cc1nc(-c2ccc(Cl)cc2)sc1C1(C)CC(c2ccccc2)=NO1 (stereo not given)	·	1%	-4%	·	·
O=C(Nc1ccc(Br)cc1F)c1cc(S(=O)(=O)NC2CCCCC2)ccc1F	·	21µM*	23µM*	9%	·
COc1ccc(Cn2nnnc2C(C(C)C)N(Cc2ccco2)Cc2cccs2)cc1 (stereo not given)	-27%	?	?	-1%	18%
Cc1ccc(C(=O)OCC(=O)Nc2c(C)n(C)n(-c3ccccc3)c2=O)cc1[N+](=O)[O-]	-5%	-15%	-15%	1%	0%
CCN1CCN(S(=O)(=O)c2ccc(Cl)c(C(=O)Nc3ccc(OC(F)F)cc3)c2)CC1	6%	?	?	2%	17%
Cc1ccc(OCC(=O)NCC2CCCO2)c(C)c1 (stereo not given)	-10%	-14%	28%	3%	3%
CCc1ccc(-n2cnc3cc(C(=O)NCc4ccc(C)cc4)ccc32)cc1	·	15µM*	15µM*	16%	·
O=Cc1cccc(OCc2cccc3ccccc23)c1	-6%	2.6µM*	4.1µM*	·	5%
Cc1ccc(S(=O)(=O)c2nc(-c3ccccc3Cl)oc2N2CCCCCC2)cc1	·	18µM*	23µM*	·	·
CSC(=S)NN=C(C)c1cccc(C)n1	·	0.018µM*	0.033µM*	·	·

Screening results: PubChem BioAssay, National Center for Advancing Translational Sciences (NCATS)
